# Measured values: the supplement of paper PMC8728848
# Only a selection was taken, and the strongest signals are over-represented in it overall.
# B1: M6PR (Bos taurus), P11456 (protein)
# chain: MMSPLHSSWRTGLLLLLLFSVAVRESWQTEEKTCDLVGEKGKESEKELALLKRLTPLFNKSFESTVGQSPDMYSYVFRVCREAGNHSSGAGLVQINKSNGKETVVGRFNETQIFNGSNWIMLIYKGGDEYDNHCGREQRRAVVMISCNRHTLADNFN
# B2: UEA-I (Ulex europaeus), P22972 (protein)
# chain: SDDLSFKFKNFSQNGKDLSFQGDASVIETGVLQLNKVGNNLPDETGGIARYIAPIHIWNCNTGEVASFITSFSFFMETSANPKAATDGLTFFLAPPDSPLRRAGGYFGLFEDTKDNDSSYQTVAVEFDTIGSPVNFDDPGFPHIGIDVNRVKSINAERWNKRYGLNNVANVEIIYEASSKTLTASLTYPSDQTSISVTSIVDLKEILPEWVSVGFSGGTYIGRQATHEVLNWYFTSNLIN
# Key:
# Assay in all cases: glycan array binding signal (z-score within array); higher = stronger binding
# Conditions in all cases: glycan notation: IUPAC condensed, linker removed
# [1] = target: Fuc(a1-2)Gal(b1-3)GalNAc(b1-4)[Neu5Ac(a2-3)]Gal(b1-4)Glc
# Method in brief: (§1)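 The binding signal is a Z-score computed within each array. Data were drawn from 3228 arrays in the Consortium for Functional Glycomics database, restricted to those with a known protein sequence. Scores were averaged over arrays of the same protein sequence at different concentrations or buffers, and over linkers, and negative values can be taken as non-binding.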
# [2] = target: Fuc(a1-2)[Gal(a1-3)]Gal(b1-3)GlcNAc
# Method in brief: as §1
# [3] = target: Fuc(a1-2)[GalNAc(a1-4)]Gal(b1-4)GlcNAc
# Method in brief: as §1
# Fuc(a1-4)GlcNAc = target: Fuc(a1-4)GlcNAc
# Method in brief: as §1
# Gal(a1-3)Gal(b1-4)GlcNAc = target: Gal(a1-3)Gal(b1-4)GlcNAc
# Method in brief: as §1
# [4] = target: Gal(b1-3)[Fuc(a1-4)]GlcNAc
# Method in brief: as §1
# [5] = target: Gal(b1-3)[Fuc(a1-4)]GlcNAc(b1-3)Gal(b1-4)[Fuc(a1-3)]GlcNAc
# Method in brief: as §1
# Gal3S(b1-3)GalNAc = target: Gal3S(b1-3)GalNAc
# Method in brief: as §1
# GalNAc(a1-3)Gal = target: GalNAc(a1-3)Gal
# Method in brief: as §1
# GalNAc(a1-3)GalNAc = target: GalNAc(a1-3)GalNAc
# Method in brief: as §1
# [6] = target: GalNAc(b1-3)Gal(a1-4)Gal(b1-4)GlcNAc
# Method in brief: as §1
# GlcA(b1-6)Gal = target: GlcA(b1-6)Gal
# Method in brief: as §1
# GlcNAc(b1-3)Gal(b1-4)Glc = target: GlcNAc(b1-3)Gal(b1-4)Glc
# Method in brief: as §1
# Man(a1-2)Man(a1-3)Man = target: Man(a1-2)Man(a1-3)Man
# Method in brief: as §1
# [7] = target: Man(a1-2)Man(a1-3)[Man(a1-2)Man(a1-6)]Man(a1-6)[Man(a1-3)[Man(a1-6)]Man(a1-6)]Man(b1-4)GlcNAc(b1-4)GlcNAc
# Method in brief: as §1
# [8] = target: Neu5Ac(a2-3)Gal(b1-3)[Neu5Ac(a2-3)Gal(b1-4)]GlcNAc
# Method in brief: as §1
# [9] = target: Neu5Ac(a2-3)Gal(b1-4)GlcNAc(b1-3)Gal(b1-4)GlcNAc(b1-3)Gal(b1-4)GlcNAc
# Method in brief: as §1
# [10] = target: Neu5Ac(a2-3)Gal(b1-4)GlcNAc6S
# Method in brief: as §1
# [11] = target: Neu5Ac(a2-3)Gal(b1-4)[Fuc(a1-3)]GlcNAc(b1-3)Gal(b1-4)GlcNAc
# Method in brief: as §1
# [12] = target: Neu5Ac(a2-6)Gal(b1-4)GlcNAc(b1-2)Man(a1-3)[Neu5Ac(a2-6)Gal(b1-4)GlcNAc(b1-2)Man(a1-6)]Man(b1-4)GlcNAc(b1-4)GlcNAc
# Method in brief: as §1
# [13] = target: Neu5Ac(a2-6)GalNAc(b1-4)GlcNAc
# Method in brief: as §1
# [14] = target: Neu5Gc(a2-3)Gal(b1-3)[Fuc(a1-4)]GlcNAc
# Method in brief: as §1
# Neu5Gc(a2-3)Gal(b1-4)Glc = target: Neu5Gc(a2-3)Gal(b1-4)Glc
# Method in brief: as §1
# Neu5Gc(a2-6)GalNAc = target: Neu5Gc(a2-6)GalNAc
# Method in brief: as §1
# Fuc(a1-2)Gal(b1-4)Glc = target: Fuc(a1-2)Gal(b1-4)Glc
# Method in brief: as §1
# Fuc(a1-2)Gal(b1-4)Glc6S = target: Fuc(a1-2)Gal(b1-4)Glc6S
# Method in brief: as §1
# Fuc(a1-2)Gal(b1-4)GlcNAc = target: Fuc(a1-2)Gal(b1-4)GlcNAc
# Method in brief: as §1
# [15] = target: Fuc(a1-2)Gal(b1-4)GlcNAc6S
# Method in brief: as §1
# Fuc(a1-2)Gal6S(b1-4)Glc = target: Fuc(a1-2)Gal6S(b1-4)Glc
# Method in brief: as §1
# [16] = target: Fuc(a1-2)Gal6S(b1-4)Glc6S
# Method in brief: as §1
# [17] = target: Fuc(a1-2)[Gal(a1-4)]Gal(b1-4)GlcNAc
# Method in brief: as §1
# [18] = target: Fuc(a1-2)[GalNAc(a1-3)]Gal(b1-4)GlcNAc
# Method in brief: as §1
# Gal(a1-3)Gal(b1-3)GlcNAc = target: Gal(a1-3)Gal(b1-3)GlcNAc
# Method in brief: as §1
# Gal(a1-3)Gal(b1-4)Glc = target: Gal(a1-3)Gal(b1-4)Glc
# Method in brief: as §1
# [19] = target: Gal(a1-4)Gal(b1-3)GlcNAc(b1-2)Man(a1-3)[Gal(a1-4)Gal(b1-3)GlcNAc(b1-2)Man(a1-6)]Man(b1-4)GlcNAc(b1-4)GlcNAc
# Method in brief: as §1
# Gal(a1-4)Gal(b1-4)GlcNAc = target: Gal(a1-4)Gal(b1-4)GlcNAc
# Method in brief: as §1
# Gal(a1-4)GlcNAc = target: Gal(a1-4)GlcNAc
# Method in brief: as §1
# [20] = target: Gal(b1-4)GlcNAc(b1-2)[Gal(b1-4)GlcNAc(b1-4)]Man(a1-3)[Gal(b1-4)GlcNAc(b1-2)[Gal(b1-4)GlcNAc(b1-6)]Man(a1-6)]Man(b1-4)GlcNAc(b1-4)GlcNAc
# Method in brief: as §1
# Gal3S6S(b1-4)GlcNAc6S = target: Gal3S6S(b1-4)GlcNAc6S
# Method in brief: as §1
# Gal6S(b1-4)GlcNAc = target: Gal6S(b1-4)GlcNAc
# Method in brief: as §1
# [21] = target: GalNAc(a1-3)Fuc(a1-2)Gal(b1-4)GlcNAc(b1-3)[GalNAc(a1-3)Fuc(a1-2)Gal(b1-4)GlcNAc(b1-6)]GalNAc
# Method in brief: as §1
# GalNAc(b1-3)Gal = target: GalNAc(b1-3)Gal
# Method in brief: as §1
# [22] = target: Glc(a1-6)Glc(a1-6)Glc(a1-6)Glc
# Method in brief: as §1
# Glc(b1-4)Glc = target: Glc(b1-4)Glc
# Method in brief: as §1
# Glc(b1-6)Glc = target: Glc(b1-6)Glc
# Method in brief: as §1
# [23] = target: GlcNAc(a1-4)Gal(b1-4)GalNAc
# Method in brief: as §1
# [24] = target: GlcNAc(a1-6)Gal(b1-4)GlcNAc
# Method in brief: as §1
# [25] = target: GlcNAc(b1-2)[GlcNAc(b1-6)]Man(a1-6)[GlcNAc(b1-2)Man(a1-3)]Man(b1-4)GlcNAc(b1-4)GlcNAc
# Method in brief: as §1
# Kdn(a2-3)Gal(b1-4)GlcNAc = target: Kdn(a2-3)Gal(b1-4)GlcNAc
# Method in brief: as §1
# [26] = target: Neu5Ac(a2-3)Gal(b1-3)GalNAc
# Method in brief: as §1
# [27] = target: Neu5Ac(a2-3)Gal(b1-3)GlcNAc(b1-3)Gal(b1-4)GlcNAc
# Method in brief: as §1
# [28] = target: Neu5Ac(a2-3)Gal(b1-3)[Fuc(a1-4)]GlcNAc
# Method in brief: as §1
# [29] = target: Neu5Ac(a2-3)Gal(b1-3)[Fuc(a1-4)]GlcNAc(b1-3)Gal(b1-4)[Fuc(a1-3)]GlcNAc
# Method in brief: as §1
# [30] = target: Neu5Ac(a2-3)Gal(b1-3)[Neu5Ac(a2-6)]GalNAc
# Method in brief: as §1
# [31] = target: Neu5Ac(a2-3)Gal(b1-4)GlcNAc(b1-3)Gal(b1-3)GlcNAc
# Method in brief: as §1
# [32] = target: Neu5Ac(a2-3)Gal(b1-4)GlcNAc(b1-6)[Gal(b1-3)]GalNAc
# Method in brief: as §1
# [33] = target: Neu5Ac(a2-3)Gal(b1-4)GlcNAc(b1-6)[Neu5Ac(a2-3)Gal(b1-3)]GalNAc
# Method in brief: as §1
# Neu5Ac(a2-3)GalNAc = target: Neu5Ac(a2-3)GalNAc
# Method in brief: as §1
binder,measurement,setting,value
B1,glycan array binding signal (z-score),[1],2.76
same,glycan array binding signal (z-score),[2],-0.012
same,glycan array binding signal (z-score),[3],-0.255
same,glycan array binding signal (z-score),Fuc(a1-4)GlcNAc,-0.026
same,glycan array binding signal (z-score),Gal(a1-3)Gal(b1-4)GlcNAc,-0.036
same,glycan array binding signal (z-score),[4],-0.132
same,glycan array binding signal (z-score),[5],0.169
same,glycan array binding signal (z-score),Gal3S(b1-3)GalNAc,-0.095
same,glycan array binding signal (z-score),GalNAc(a1-3)Gal,1.42
same,glycan array binding signal (z-score),GalNAc(a1-3)GalNAc,0.045
same,glycan array binding signal (z-score),[6],0.285
same,glycan array binding signal (z-score),GlcA(b1-6)Gal,-0.256
same,glycan array binding signal (z-score),GlcNAc(b1-3)Gal(b1-4)Glc,1.12
same,glycan array binding signal (z-score),Man(a1-2)Man(a1-3)Man,-0.287
same,glycan array binding signal (z-score),[7],3.23
same,glycan array binding signal (z-score),[8],-0.269
same,glycan array binding signal (z-score),[9],-0.446
same,glycan array binding signal (z-score),[10],-0.267
same,glycan array binding signal (z-score),[11],0.517
same,glycan array binding signal (z-score),[12],-0.279
same,glycan array binding signal (z-score),[13],0.219
same,glycan array binding signal (z-score),[14],-0.343
same,glycan array binding signal (z-score),Neu5Gc(a2-3)Gal(b1-4)Glc,-0.187
same,glycan array binding signal (z-score),Neu5Gc(a2-6)GalNAc,1.03
B2,glycan array binding signal (z-score),[1],-0.19
same,glycan array binding signal (z-score),Fuc(a1-2)Gal(b1-4)Glc,5.21
same,glycan array binding signal (z-score),Fuc(a1-2)Gal(b1-4)Glc6S,8.13
same,glycan array binding signal (z-score),Fuc(a1-2)Gal(b1-4)GlcNAc,6.42
same,glycan array binding signal (z-score),[15],6.86
same,glycan array binding signal (z-score),Fuc(a1-2)Gal6S(b1-4)Glc,4.06
same,glycan array binding signal (z-score),[16],8.02
same,glycan array binding signal (z-score),[17],5.33
same,glycan array binding signal (z-score),[18],-0.183
same,glycan array binding signal (z-score),[3],4.61
same,glycan array binding signal (z-score),Gal(a1-3)Gal(b1-3)GlcNAc,-0.18
same,glycan array binding signal (z-score),Gal(a1-3)Gal(b1-4)Glc,-0.172
same,glycan array binding signal (z-score),Gal(a1-3)Gal(b1-4)GlcNAc,-0.186
same,glycan array binding signal (z-score),[19],-0.17
same,glycan array binding signal (z-score),Gal(a1-4)Gal(b1-4)GlcNAc,-0.176
same,glycan array binding signal (z-score),Gal(a1-4)GlcNAc,-0.174
same,glycan array binding signal (z-score),[20],-0.175
same,glycan array binding signal (z-score),Gal3S6S(b1-4)GlcNAc6S,-0.174
same,glycan array binding signal (z-score),Gal6S(b1-4)GlcNAc,-0.188
same,glycan array binding signal (z-score),[21],-0.158
same,glycan array binding signal (z-score),GalNAc(b1-3)Gal,-0.18
same,glycan array binding signal (z-score),[22],-0.177
same,glycan array binding signal (z-score),Glc(b1-4)Glc,-0.178
same,glycan array binding signal (z-score),Glc(b1-6)Glc,-0.185
same,glycan array binding signal (z-score),[23],-0.175
same,glycan array binding signal (z-score),[24],-0.176
same,glycan array binding signal (z-score),[25],-0.186
same,glycan array binding signal (z-score),Kdn(a2-3)Gal(b1-4)GlcNAc,-0.185
same,glycan array binding signal (z-score),[26],-0.18
same,glycan array binding signal (z-score),[27],-0.182
same,glycan array binding signal (z-score),[28],-0.181
same,glycan array binding signal (z-score),[29],-0.186
same,glycan array binding signal (z-score),[30],-0.17
same,glycan array binding signal (z-score),[31],-0.178
same,glycan array binding signal (z-score),[32],-0.183
same,glycan array binding signal (z-score),[33],-0.179
same,glycan array binding signal (z-score),Neu5Ac(a2-3)GalNAc,-0.177
